Results on eight compounds are retold here after PubChem BioAssay (Tox21).

Experiment [1] is described as follows: Nuclear factor erythroid 2-related factor 2/antioxidant responsive element (Nrf2/ARE) small molecule agonists: qHTS cell viability counter screen in human keratinocytes (AID 1919968; active means well fitted curve in the direction sought with a large enough effect in the repeat runs; an effect the other way counts as inactive or inconclusive; further: nearly all actives have a fitted effect of over 55% in size). The gist of the method: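 Stably transfected HaCaT (KeratinoSens), 1,500/well. Test agents in DMSO were applied for 23 h, 37 C/5% CO2. CellTiter-Fluor was incubated 1 h before the fluorescence read.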
For orientation: In qHTS, concentration-response curves come from the screen itself.

Experiment [2] deals with Gonadotropin-releasing hormone receptor (Homo sapiens) (UniProt P30968). Nature of the experiment: Human gonadotropin-releasing hormone receptor (GnRHR) small molecule agonists, calcium flux assay in GnRHR-HEK293 cells (AID 1920063). Further: nearly all actives have a fitted effect of over 35% in size. The gist of the method: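 Stable human GnRHR HEK293 line. 18 h plating, then calcium dye for 1 h at 37 C. Agonist-mode compound addition from DMSO stocks; fluorescence monitored 3 min.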
Gonadotropin-releasing hormone receptor (Homo sapiens), sequence (P30968 whole entry, looked up): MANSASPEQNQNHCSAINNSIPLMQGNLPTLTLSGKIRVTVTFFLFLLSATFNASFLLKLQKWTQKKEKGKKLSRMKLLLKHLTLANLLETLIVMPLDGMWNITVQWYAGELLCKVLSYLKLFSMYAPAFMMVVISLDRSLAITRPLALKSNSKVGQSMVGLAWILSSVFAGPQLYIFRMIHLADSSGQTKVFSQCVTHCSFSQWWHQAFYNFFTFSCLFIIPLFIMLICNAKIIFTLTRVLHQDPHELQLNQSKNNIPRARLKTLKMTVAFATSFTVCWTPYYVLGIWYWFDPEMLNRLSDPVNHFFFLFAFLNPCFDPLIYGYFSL
On the technique in general: Calcium flux is commonly read through the fluorescence of an indicator in the cells.

The target of experiment [3] is KiSS-1 receptor (Homo sapiens) (UniProt Q969F8). Nature of the experiment: Human kisspeptin (KISS1R) small molecule agonists, calcium flux assay in KISS1R-HEK293 cells (AID 1920064; active means well fitted curve in the direction sought with a large enough effect in the repeat runs; an effect the other way counts as inactive or inconclusive). The gist of the method: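 After overnight (18 h) culture at 37 C/5% CO2, human KISS1R-HEK293 cells received calcium dye for 1 h, then test compound; emission at 540 nm (excitation 480 nm) was tracked for 3 min.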
KiSS-1 receptor (Homo sapiens), sequence (Q969F8 whole entry, looked up): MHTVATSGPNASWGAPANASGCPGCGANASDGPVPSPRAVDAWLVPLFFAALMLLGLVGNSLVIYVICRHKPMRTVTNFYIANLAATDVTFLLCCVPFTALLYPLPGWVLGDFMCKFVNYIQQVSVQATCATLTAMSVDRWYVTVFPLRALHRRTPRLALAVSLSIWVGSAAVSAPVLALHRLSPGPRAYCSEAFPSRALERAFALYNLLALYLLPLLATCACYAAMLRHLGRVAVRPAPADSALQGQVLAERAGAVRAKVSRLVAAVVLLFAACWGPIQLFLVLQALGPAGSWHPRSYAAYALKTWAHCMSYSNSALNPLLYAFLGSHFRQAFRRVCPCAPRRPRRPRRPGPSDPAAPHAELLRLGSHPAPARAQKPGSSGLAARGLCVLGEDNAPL

Experiment [4] can be described thus: G protein-coupled receptor (GPCR) small molecule agonists, calcium flux assay: HEK293 wild type cell line counter screen (AID 1920065). The gist of the method: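 Following 18 h incubation at 37 C/5% CO2, plates got calcium dye for 1 h; compounds, ATP or DMSO were then pinned in and fluorescence followed kinetically (480/540 nm).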
The nature of experiment [5]: p53 small molecule agonists, cell-based qHTS assay with human liver microsomes (AID 1963577).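 Further: p53 response element beta-lactamase reporter cells with liver microsomes plus NADPH.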 Summed up:
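With metabolic activation: human liver microsomes (0.5 mg/mL final) plus NADPH (0.5 mg/mL final) added alongside compounds to p53RE-bla cells; 16 h 37 C exposure; beta-lactamase read by LiveBLAzer fluorescence.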

Experiment [6] can be described thus: p53 small molecule agonists, cell-based qHTS assay with rat liver microsomes (AID 1963578). Further: potency means the concentration at half of the fitted maximal effect. Summed up:
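Metabolic activation by rat liver microsomes and NADPH, each 0.5 mg/mL final, added right after compounds to p53RE-bla reporter cells (4,000/well, plated 5 h earlier). 16 h at 37 C, then LiveBLAzer substrate for 2 h at room temperature in the dark; fluorescence read-out.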

Experiment [7] can be described thus: p53 small molecule agonists, cell-based qHTS assay with human liver microsomes: qHTS cell viability counter screen (AID 1963579). Further: nearly all actives have a fitted effect of over 45% in size. The gist of the method: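 Metabolic activation used human liver microsomes and NADPH, both 0.5 mg/mL final, over 16 hours at 37 C on p53RE-bla cells (4,000/well). Cytotoxicity measured by CellTiter-Glo luminescence, 30 min at room temperature.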

Experiment [8] can be described thus: p53 small molecule agonists, cell-based qHTS assay with rat liver microsomes: qHTS cell viability counter screen (AID 1963580). Further: nearly all actives have a fitted effect of over 45% in size. The gist of the method: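 Counter screen for cytotoxicity under metabolic activation: rat liver microsomes and NADPH, 0.5 mg/mL final each, added with compounds to p53RE-bla HCT-116 cells; 16 h at 37 C, then ATP luminescence read.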

Experiment [9] is described as follows: p53 small molecule agonists, cell-based qHTS assay (AID 1963582; active means well fitted activation curve with a large enough effect in the signal ratio in the repeat runs, not every such curve was filed as active; the % refers to the signal ratio). Summed up:
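Measured: fluorescence from cleaved LiveBLAzer substrate. System: p53RE-bla cells, 16 h compound treatment at 37 C, 2 h substrate step at room temperature.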

Experiment [10] addresses 5-hydroxytryptamine receptor 2A (Homo sapiens) (UniProt P28223). Briefly: 5-hydroxytryptamine receptor 2A (HTR2A) small molecule antagonists, cell-based qHTS assay (AID 1963586). Further: nearly all actives have a fitted effect of over 45% in size. The gist of the method:
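CHO cells stably expressing human HTR2A were plated for 18 h at 37 C, then loaded with calcium dye for 1 h. Compounds were preincubated 5 min at room temperature before DOI (4 nM solution) was added. Kinetic fluorescence was read for 3 min.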

Experiment [11] shares this target. Nature of the experiment: 5-hydroxytryptamine receptor 2A (HTR2A) small molecule agonists, cell-based qHTS assay (AID 1963587). Further: nearly all actives have a fitted effect of over 30% in size. Summed up:
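HTR2A-CHO cells, plated 18 h at 37 C/5% CO2, dye-loaded 1 h at 37 C; compounds in DMSO added by pin tool (agonist mode). Intracellular calcium flux read as kinetic fluorescence on FDSS over 2 min at 1 s intervals.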

Experiment [12] concerns the target Muscarinic acetylcholine receptor M1 (Homo sapiens) (UniProt P11229). Briefly: Cholinergic receptor muscarinic 1 (CHRM1) small molecule antagonists, cell-based qHTS assay (AID 1963588). Further: nearly all actives have a fitted effect of over 40% in size. The gist of the method: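 Compounds were tested at 15 concentrations in three independent runs. Dye-loaded CHRM1-CHO cells were exposed 5 min at room temperature before stimulation by acetylcholine added at 50nM. Intracellular calcium was read kinetically on FDSS for 3 min.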

For experiment [13] the target is unchanged. Nature of the experiment: Cholinergic receptor muscarinic 1 (CHRM1) small molecule agonists, cell-based qHTS assay (AID 1963589). Further: nearly all actives have a fitted effect of over 35% in size. Summed up:
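Kinetic fluorescence (1 s intervals) of calcium-sensitive dye in human M1 CHO cells after compound addition; cells pre-incubated 18 h at 37 C/5% CO2 and dye-loaded 1 h.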

Experiment [14] in a line: cAMP Responsive Elements (CRE) small molecule agonists, cell-based qHTS assay (AID 1963590). The gist of the method:
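Test agents in DMSO were incubated 3 h at 37 C/5% CO2 with CRE-bla HEK 293T cells seeded 18 h earlier; LiveBLAzer B/G FRET substrate was added and read after 2 h at room temperature.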

The nature of experiment [15]: cAMP Responsive Elements (CRE) small molecule antagonists, cell-based qHTS assay (AID 1963591; active means well fitted inhibition curve with a large enough effect in the signal ratio in the repeat runs, not every such curve was filed as active; the % refers to the signal ratio). The gist of the method: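 Reporter line CRE-bla HEK 293T in dialyzed-FBS DMEM; cells preincubated 18 h, treated 3 h with compound plus NKH477 (0.25 uM final); LiveBLAzer FRET, 2 h RT.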
Experiment [16] concerns the target Beta-2 adrenergic receptor (Homo sapiens) (UniProt P07550). Briefly: Adrenergic beta2 receptor (ADRB2) small molecule antagonists, cell-based qHTS assay (AID 1963592). Further: series mostly up to about 92 µM; nearly all actives have a fitted effect of over 50% in size. The gist of the method: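 Assay format: CHO-ADRB2 cells, 18-20hr seeding at 37C/5% CO2, then compound plus 1nM isoproterenol agonist mix for 0.5hr RT. Homogeneous time-resolved fluorescence cAMP detection after 1hr, expressed as 665/615 nm ratio.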

Experiment [17] has the same target. Briefly: Adrenergic beta2 receptor (ADRB2) small molecule agonists, cell-based qHTS assay (AID 1963593).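 Further: CHO cells stably overexpressing human ADRB2.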 The gist of the method:
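CHO cells stably over-expressing ADRB2 were plated overnight at 37C, then dosed with compounds plus a stimulation mix containing 100uM IBMX and 25uM Ro-20-1724 for 0.5hr at room temperature. cAMP was measured by HTRF competition, 1hr.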

Experiment [18] concerns the target D(2) dopamine receptor (Homo sapiens) (UniProt P14416). Briefly: Dopamine D2 receptor (DRD2) small molecule agonists, cell-based qHTS assay (AID 1963594). Further: nearly all actives have a fitted effect of over 35% in size. The gist of the method:
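HEK293 cells stably expressing DRD2 were cultured 24 h at 37 C, then given Ro20-1724 (0.1 mM final) and compounds for 10 min at room temperature. NKH477 (200nM) was then added for 30 min. cAMP was read by HTRF.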

The target is the same in experiment [19]. Briefly: Dopamine D2 receptor (DRD2) small molecule antagonists, cell-based qHTS assay (AID 1963595; active means well fitted inhibition curve with a large enough effect in the signal ratio in the repeat runs, with a control signal flat; the % refers to the signal ratio). Summed up: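 Antagonist mode in DRD2-HEK293 cells: after compound addition with 0.1 mM Ro20-1724, cells received quinpirole (12 nM) and NKH477 (200 nM) for 30 min at room temperature; HTRF cAMP read after 1 h detection.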
A short description of experiment [20]: p53 small molecule agonists, cell-based qHTS assay: qHTS cell viability counter screen (AID 1963581). Further: nearly all actives have a fitted effect of over 45% in size. Summed up: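 qHTS counter screen: 16 h compound exposure at 37 C of p53RE-bla HCT-116 cells (4,000 per well, seeded 5 h prior), cell viability by ATP luminescence.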

Results filed as inconclusive are left out. Activity calls are given as the source filed them. Unless noted, the call rests on the fitted dose curve.

Muscarinic acetylcholine receptor M1 (Homo sapiens), sequence (P11229 whole entry, looked up): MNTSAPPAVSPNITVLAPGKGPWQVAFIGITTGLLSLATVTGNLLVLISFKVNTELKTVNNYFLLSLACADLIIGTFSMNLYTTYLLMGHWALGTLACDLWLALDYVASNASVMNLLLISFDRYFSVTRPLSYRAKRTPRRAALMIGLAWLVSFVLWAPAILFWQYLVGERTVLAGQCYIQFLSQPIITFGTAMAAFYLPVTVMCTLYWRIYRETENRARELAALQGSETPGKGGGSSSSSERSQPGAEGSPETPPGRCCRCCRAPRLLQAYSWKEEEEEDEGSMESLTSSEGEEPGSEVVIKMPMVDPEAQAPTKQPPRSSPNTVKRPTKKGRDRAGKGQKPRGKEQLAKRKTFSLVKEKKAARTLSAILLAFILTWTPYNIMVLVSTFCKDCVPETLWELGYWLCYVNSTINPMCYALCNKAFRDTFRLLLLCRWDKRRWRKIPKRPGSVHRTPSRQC
5-hydroxytryptamine receptor 2A (Homo sapiens), sequence (P28223 whole entry, looked up): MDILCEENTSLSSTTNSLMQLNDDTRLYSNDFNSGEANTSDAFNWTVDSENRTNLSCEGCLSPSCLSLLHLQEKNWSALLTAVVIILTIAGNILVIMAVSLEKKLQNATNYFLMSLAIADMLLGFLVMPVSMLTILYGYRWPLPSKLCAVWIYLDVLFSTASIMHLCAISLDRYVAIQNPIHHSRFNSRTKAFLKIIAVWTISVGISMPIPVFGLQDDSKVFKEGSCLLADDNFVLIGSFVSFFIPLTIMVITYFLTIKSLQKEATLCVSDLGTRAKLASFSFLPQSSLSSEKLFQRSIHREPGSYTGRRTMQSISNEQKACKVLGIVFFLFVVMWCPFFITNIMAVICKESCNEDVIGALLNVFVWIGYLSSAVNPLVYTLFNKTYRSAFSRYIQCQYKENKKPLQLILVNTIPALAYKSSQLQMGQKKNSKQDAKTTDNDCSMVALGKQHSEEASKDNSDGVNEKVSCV
Beta-2 adrenergic receptor (Homo sapiens), sequence (P07550 whole entry, looked up): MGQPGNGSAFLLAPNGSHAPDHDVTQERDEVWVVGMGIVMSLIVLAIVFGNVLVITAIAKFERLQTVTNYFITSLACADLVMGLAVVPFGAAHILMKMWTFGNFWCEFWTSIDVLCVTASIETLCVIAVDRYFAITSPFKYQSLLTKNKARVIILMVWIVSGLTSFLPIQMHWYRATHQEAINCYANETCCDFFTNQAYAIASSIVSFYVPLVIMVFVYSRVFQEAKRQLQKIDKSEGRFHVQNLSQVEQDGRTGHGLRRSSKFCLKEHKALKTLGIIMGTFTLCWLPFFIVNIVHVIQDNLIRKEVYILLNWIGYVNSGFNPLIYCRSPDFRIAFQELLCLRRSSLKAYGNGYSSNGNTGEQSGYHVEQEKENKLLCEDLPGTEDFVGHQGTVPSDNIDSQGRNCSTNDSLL
D(2) dopamine receptor (Homo sapiens), sequence (P14416 whole entry, looked up): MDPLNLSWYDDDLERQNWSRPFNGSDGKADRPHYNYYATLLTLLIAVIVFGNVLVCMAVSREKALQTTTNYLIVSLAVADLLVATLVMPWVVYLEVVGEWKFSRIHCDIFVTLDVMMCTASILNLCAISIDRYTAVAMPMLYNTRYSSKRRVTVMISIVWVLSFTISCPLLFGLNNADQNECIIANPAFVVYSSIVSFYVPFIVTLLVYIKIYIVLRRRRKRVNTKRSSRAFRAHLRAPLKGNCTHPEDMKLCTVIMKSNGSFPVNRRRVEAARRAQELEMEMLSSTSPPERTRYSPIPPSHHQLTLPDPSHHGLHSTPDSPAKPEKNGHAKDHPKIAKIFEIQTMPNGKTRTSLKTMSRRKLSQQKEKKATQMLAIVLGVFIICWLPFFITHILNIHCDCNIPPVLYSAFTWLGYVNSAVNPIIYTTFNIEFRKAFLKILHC

`CC1(C)O[C@@H]2[C@@H](CO[C@@]3(COS(N)(=O)=O)OC(C)(C)O[C@@H]23)O1`: the Potency entry in experiment [1], in experiment [2], in [3], in experiment [4], in experiment [5] and in experiment [6] was “inactive” each time. Further, the Potency entry in experiment [7], in experiment [8], in experiment [9], in experiment [10], in experiment [11] and in experiment [12] was “inactive” in each case. The Potency entry in experiment [13], in [14], in experiment [15], in experiment [16], in experiment [17] and in experiment [18] was “inactive” each time. For the same compound, the Potency entry in experiment [19] is “inactive”.

As to `Cc1ccc(C(C)C)cc1`, the Potency result in experiment [1], in experiment [2], in [3], in experiment [4], in [5] and in experiment [6] was “inactive” throughout. Moreover, the Potency entry in experiment [7], in [8], in experiment [20], in [9], in experiment [10] and in experiment [12] was “inactive” each time. For the same compound, the Potency entry in experiment [13], in experiment [14], in [15], in experiment [16], in experiment [17] and in experiment [19] was “inactive” in each case.

With `Cc1ccc(S(=O)(=O)N=C=O)cc1`, the Potency entry in [1], in experiment [2], in experiment [3], in experiment [4], in experiment [5] and in [6] was “inactive” throughout. Besides, the Potency entry in experiment [7], in experiment [20], in experiment [9], in experiment [10], in [11] and in [12] was “inactive” throughout. For the same compound, the Potency entry in experiment [13], in experiment [14], in experiment [15], in [16], in experiment [18] and in experiment [19] was “inactive” each time.

Turning to `C[C@]12CC[C@@H]3c4ccc(O)cc4CC[C@H]3[C@@H]1C[C@@H](O)[C@@H]2O`, the Potency entry in experiment [1], in [2], in experiment [3], in [4], in experiment [5] and in experiment [6] was “inactive” in each case. The Potency result in experiment [7], in experiment [8], in experiment [20], in [9], in [14] and in [15] was “inactive” in each case. The Potency result in experiment [16], in [17], in [18] and in [19] was “inactive” in each case.

As for `CCCCC(CC)COC(=O)CCCCC(=O)OCC(CC)CCCC` (centres undefined), the Potency entry in experiment [1], in [2], in experiment [3], in experiment [4], in experiment [5] and in experiment [6] was “inactive” in each case. Besides, the Potency result in experiment [7], in experiment [8], in experiment [20], in [9], in [10] and in [11] was “inactive” in each case. Moreover, the Potency result in experiment [12], in [13], in experiment [14], in [15], in experiment [16] and in [17] was “inactive” throughout. In addition, the Potency result in experiment [18] and in experiment [19] was “inactive” in each case.

In the case of `CCc1ccc(O)cc1`, the Potency entry in [1], in experiment [2], in experiment [3], in experiment [4], in [5] and in experiment [6] was “inactive” throughout. Moreover, the Potency result in [7], in experiment [20], in experiment [9], in experiment [10], in experiment [11] and in experiment [12] was “inactive” each time. Moreover, the Potency result in experiment [13], in experiment [14], in experiment [15], in [16], in experiment [17] and in experiment [18] was “inactive” in each case. Also, the Potency entry in experiment [19] is “inactive”.

Regarding `c1ccc2c(c1)c1cccc3ccc4cccc2c4c31`, the Potency entry in experiment [1], in experiment [2], in experiment [3], in experiment [4], in experiment [5] and in experiment [7] was “inactive” throughout. Further, the Potency result in [8], in [20], in experiment [14], in experiment [15], in experiment [16] and in experiment [18] was “inactive” each time. For the same compound, in [19], the Potency result is “inactive”. In addition, the Potency in experiment [6] was 32.2 µM (active).

As for `CCCCOC(=O)c1ccc(O)cc1`, the Potency entry in [1], in experiment [2], in experiment [3], in experiment [4], in experiment [5] and in experiment [6] was “inactive” throughout. Also, the Potency result in experiment [7], in experiment [8], in experiment [20], in experiment [9], in experiment [10] and in [11] was “inactive” in each case. For the same compound, the Potency entry in experiment [12], in experiment [13], in experiment [14], in [15], in [16] and in experiment [17] was “inactive” each time. Also, the Potency entry in experiment [18] and in [19] was “inactive” each time.
